In PubChem BioAssay (NCI):
This is part of a sample that, as a whole, favours compounds with a hit. Of some 79,000 tested, about 15% had one in any assay. Calls of active or inactive are those of the source. No stated cut-off is given here; in the data, active means growth inhibition above about 70%; inactive means the rest.

Legend:
[1] = NCI Yeast Anticancer Drug Screen. Data for the rad50 strain (AID 155);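 further: 0% = growth of vehicle-only cultures of the same strain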; settings: S. cerevisiae rad50 strain growth inhibition; at 50.0 µM; stronger effect = higher value
How it was run: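 Readout: growth inhibition relative to vehicle-treated cultures. Compound exposure was carried out in a genetically defined yeast strain deficient in DNA damage repair.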

[2] = NCI Yeast Anticancer Drug Screen. Data for the mec2-1 strain (AID 157); settings: S. cerevisiae mec2-1 strain, at 50.0 µM, stronger effect = higher value
How it was run: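 Strain: mec2-1 (DNA repair/cell cycle alteration). Compound exposure, then growth measured; inhibition expressed relative to vehicle.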

[3] = NCI Yeast Anticancer Drug Screen. Data for the sgs1 mgt1 strain (AID 161);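 further: 0% = growth of cultures given vehicle only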; settings: S. cerevisiae sgs1 mgt1 strain, at 50.0 µM, stronger effect = higher value
How it was run: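 Mutant yeast exposed to compound; growth scored against vehicle-only wells.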

[4] = NCI Yeast Anticancer Drug Screen. Data for the cln2 rad14 strain (AID 165);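 further: 0% = growth equal to vehicle treated cultures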; settings: S. cerevisiae cln2 rad14 strain, at 50.0 µM, stronger effect = higher value
How it was run: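 Compounds are applied to the cln2 rad14 yeast strain, and growth is then compared with that of vehicle-treated cultures to give inhibition.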

[5] = NCI Yeast Anticancer Drug Screen. Data for the bub3 strain (AID 167); settings: S. cerevisiae bub3 mutant strain, at 50.0 µM, stronger effect = higher value
How it was run: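 Readout: yeast growth inhibition, expressed relative to vehicle-only wells. The test organism is a mutant strain from a panel with lesions in DNA repair or checkpoint genes.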

[6] = NCI Yeast Anticancer Drug Screen. Data for the mlh1 rad18 strain (AID 175); settings: S. cerevisiae mlh1 rad18 strain growth inhibition; at 50.0 µM; stronger effect = higher value
How it was run: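 Read-out is yeast growth inhibition, calculated against vehicle-only controls. The compound was applied to a strain engineered with DNA damage repair alterations.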

Measured: growth inhibition

CN(C)CCNC(=O)c1cccc(C(=O)Nc2ccccc2)c1[N+](=O)[O-]
inactive: [1] 13.7% | [2] -12.6% | [3] -7.7% | [4] 20.4% | [5] -9.95% | [6] -41.6%

O=C(OCC(O)C(O)C(O)C(SCc1ccccc1)SCc1ccccc1)c1ccc([N+](=O)[O-])cc1 (stereo unspecified)
inactive: [1] 23.6% | [2] 3.1% | [3] 31.6% | [4] 20.4% | [5] -1% | [6] 5.85%

COc1onc(C)c1CC(=O)O
inactive: [1] 2.7% | [2] 1.2% | [3] -7.3% | [4] -32.1% | [5] -8.65% | [6] 2.75%

O=C(Oc1c(OC(=O)c2ccccc2)c2ccccc2c2ccccc12)c1ccccc1
inactive: [1] 3.2% | [2] 9.35% | [3] 7.85% | [4] -1.7% | [5] -1.25% | [6] 20.4%

O=C(OCc1ccccc1)c1ccc(NCc2cc(O)ccc2O)cc1
active: [1] 88.7% | [2] 90.7% | [3] 89.7% | [4] 89.6% | [5] 88% | [6] 92.2%

CCCC1C(CC)C(NC)C(C#N)(C#N)C1(C#N)C#N (stereo unspecified)
inactive: [1] 7.05% | [2] 38.9% | [3] 8.95% | [4] 26.3% | [5] 8.3% | [6] 7.25%

CCN(CC)c1ccc(/C=N\NC(=O)CCCC(=O)N/N=C/c2ccc(N(CC)CC)cc2)cc1
inactive: [1] -27.6% | [2] 2.65% | [3] -22.9% | [4] -21.9% | [5] 5% | [6] -30.4%

O=C(Nc1ccccc1)Nc1ccccc1C(=O)O
inactive: [1] -5.8% | [2] -22% | [3] -16.4% | [4] -54.6% | [5] -16.2% | [6] -31.3%

Cc1[nH]c2ccccc2c1C(c1cc(Cl)cc(Cl)c1O)c1c(C)[nH]c2ccccc12
inactive: [1] 29.8% | [2] 26.1% | [3] 25.8% | [4] -1.9% | [5] -5.05% | [6] 37.8%

Cc1cc(OCCN(C)C)cc(C)c1Cl
inactive: [1] -2% | [2] -0.75% | [3] 25.1% | [4] 37.6% | [5] -16.9% | [6] 8.8%

CC(C)(C)c1ccc(Oc2nc(Oc3ccc(C(C)(C)C)cc3)nc(Oc3ccc(C(C)(C)C)cc3)n2)cc1
inactive: [1] 19.6% | [2] 10.8% | [3] 10.6% | [4] 3.8% | [5] -1.85% | [6] 11.2%

CCOC(=O)c1ccc([N+](=O)[O-])cc1
inactive: [1] -9.55% | [2] -12% | [3] -17.4% | [4] -29.2% | [5] -18.6% | [6] 21.1%

Cc1ccccc1NC(=O)c1ccc(C(=O)Nc2ccccc2C)cc1
inactive: [1] 11% | [2] -10.8% | [3] 9.2% | [4] 7.8% | [5] 1.05% | [6] 35.9%

SC1c2cc(Cl)ccc2-c2c(Cl)cc(Cl)cc21 (stereo unspecified)
inactive: [1] -2.7% | [2] 3.35% | [3] -6.05% | [4] 9.1% | [5] 10.6% | [6] -11.8%

CCN(CC)C(=S)N1C(=O)C2C3CCC(O3)C2C1=O (stereo unspecified)
inactive: [1] 19.1% | [2] 11.9% | [3] 13.2% | [4] 6.75% | [5] 28.2% | [6] -11.2%

O=C(/C=C(\c1ccccc1)C1C2C=CC(C2)C1c1ccccc1)c1ccccc1 (stereo unspecified)
inactive: [1] 61.6% | [2] 64.2% | [4] 49%
active: [3] 91.7% | [5] 75.2% | [6] 88.8%

N#C/C(=C\C1CCCC([N+](=O)[O-])C1)C1CCC([N+](=O)[O-])CC1 (stereo unspecified)
inactive: [1] -0.55% | [2] 5.3% | [3] -7.15% | [4] -6.5% | [5] -5.05% | [6] 2.85%

CCCC(=O)c1c(NOC2OCC(OC(C)=O)C(OC(C)=O)C2OC(C)=O)nc(OC)n(C)c1=O (stereo unspecified)
inactive: [1] -24.7% | [2] 3.1% | [3] -40.1% | [4] 6.8% | [5] -15.9% | [6] -16.6%

CC1CC(C)(C)NC(C2CCC=CO2)O1 (stereo unspecified)
inactive: [1] 5.2% | [2] -3.9% | [3] -7% | [4] -20.6% | [5] -18.6% | [6] 5.9%

C/C(=N\[N+](C)(C)C)c1ccc2ccccc2c1
inactive: [1] 9.65% | [2] -2.45% | [3] -1.6% | [4] 5.5% | [5] -6% | [6] -9.6%

O=C(COc1ccc(Cl)cc1C(=O)O)NCc1ccc([N+](=O)[O-])cc1
inactive: [1] -9.45% | [2] 8.1% | [3] 20.8% | [4] -10.9% | [5] -9.85% | [6] -24.6%
